Measurements reported in PubChem BioAssay AID652029 (The Scripps Research Institute Molecular Screening Center, 2013).
Some of the results follow. Unmarked numbers belong to inactive results. Active and inactive are the calls of the source.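 The calls were made as follows: active = inhibition of LYPLA2 enzyme probe labeling above about 50% (limit read from the data); inactive = inhibition below that limit.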

These molecules were tested against Acyl-protein thioesterase 2 (Homo sapiens) (UniProt O95372) (assay: LYPLA2 inhibitors in proteome, late-stage follow-up, gel-based competitive ABPP, fluorescence, assay provider (AID 652029;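 also: loss of FP-Rh probe labeling of the LYPLA2 gel band measured as band density; 0% = DMSO only control band and 100% = blank gel background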)). Conditions: rhLYPLA2 in mouse brain proteome, gel ABPP FP-Rh; at 20 µM; stronger effect = higher value.
Acyl-protein thioesterase 2 (Homo sapiens), sequence (O95372 whole entry, looked up): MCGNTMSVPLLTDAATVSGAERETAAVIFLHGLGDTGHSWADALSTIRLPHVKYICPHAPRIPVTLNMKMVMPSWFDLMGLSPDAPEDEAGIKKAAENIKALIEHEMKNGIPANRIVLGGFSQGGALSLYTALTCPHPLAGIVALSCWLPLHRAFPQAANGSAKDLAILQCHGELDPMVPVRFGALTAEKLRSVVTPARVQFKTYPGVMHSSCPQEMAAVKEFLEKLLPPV

SMILES	inhibition
O=C(CCCN1C(=O)c2cccc3cccc(c23)C1=O)N1CCN(Cc2ccc3c(c2)OCO3)CC1	25%
O=C1C2CCCN2C(=O)N1CCCCN1CCN(c2cccc(C(F)(F)F)c2)CC1 (stereo not given)	44%
CCC(=O)c1ccc(OCC(O)CN2CCN(c3cccc(C(F)(F)F)c3)CC2)cc1 (stereo not given)	18%
CC(=O)c1ccc(N2CCN(C(=O)C3CCN(S(=O)(=O)c4ccc5c(c4)CC(C)N5C(=O)C4CC4)CC3)CC2)cc1 (stereo not given)	70% (active)
COc1ccc(N2CCN(C(=O)c3ccc(N4CCCCS4(=O)=O)cc3)CC2)cc1	49%
